Results published in the supplement of paper PMC10849652.
Of roughly 7,900 targets only a part is listed; those with a hit were picked by preference. About 0.6% of all pairs of compound and target were hits.

Columns and labels:
Assay in all cases: log2 fold change, soluble protein after heating vs DMSO (PISA); higher = thermal stabilisation; K562 cells, 10 uM, 30 min; active = over 0.2 and 3.5 SD of the protein, either way, in both replicates (recomputed)
ZEB2 = ZEB2 (UniProt O60315)
Outline: (§1)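 Thermal stability values are relative to control samples and come from duplicates. They are expressed as log2 fold changes. For measurement, K562 cells (2×10^6 cells/mL) received 10 μM compound for 30 min, and aliquots were heated for 3 min over 48°C-58°C, pooled, and extracted at 4°C in PBS with 0.5% NP-40. Soluble protein, the supernatant after 21,000xg for 90 min, was quantified by TMTpro 16plex LC-MS/MS with equalised channel sums.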

ZER1 = ZER1 (UniProt Q7Z7L7)
Outline: as §1

ZFAND5 = ZFAND5 (UniProt O76080)
Outline: as §1

ZFAND6 = ZFAND6 (UniProt Q6FIF0)
Outline: as §1

ZFP91 = ZFP91 (UniProt Q96JP5)
Outline: as §1

ZFPL1 = ZFPL1 (UniProt O95159)
Outline: as §1

ZMAT2 = ZMAT2 (UniProt Q96NC0)
Outline: as §1

ZMYM1 = ZMYM1 (UniProt Q5SVZ6)
Outline: as §1

ZMYM3 = ZMYM3 (UniProt Q14202)
Outline: as §1

ZNF143 = ZNF143 (UniProt P52747)
Outline: as §1

ZNF217 = ZNF217 (UniProt O75362)
Outline: as §1

ZNF239 = ZNF239 (UniProt Q16600)
Outline: as §1

ZNF277 = ZNF277 (UniProt Q9NRM2)
Outline: as §1

ZNF511 isoform 1 = ZNF511 isoform 1 (UniProt Q8NB15)
Outline: as §1

ZNF512 = ZNF512 (UniProt Q96ME7)
Outline: as §1

ZNF579 = ZNF579 (UniProt Q8NAF0)
Outline: as §1

ZNF609 = ZNF609 (UniProt O15014)
Outline: as §1

ZNF622 = ZNF622 (UniProt Q969S3)
Outline: as §1

ZRANB2 = ZRANB2 (UniProt O95218)
Outline: as §1

ZNF580 = ZNF580 (UniProt Q9UK33)
Outline: as §1

Measured: log2 fold change

Chain of ZFP91 (Q96JP5 whole entry, looked up): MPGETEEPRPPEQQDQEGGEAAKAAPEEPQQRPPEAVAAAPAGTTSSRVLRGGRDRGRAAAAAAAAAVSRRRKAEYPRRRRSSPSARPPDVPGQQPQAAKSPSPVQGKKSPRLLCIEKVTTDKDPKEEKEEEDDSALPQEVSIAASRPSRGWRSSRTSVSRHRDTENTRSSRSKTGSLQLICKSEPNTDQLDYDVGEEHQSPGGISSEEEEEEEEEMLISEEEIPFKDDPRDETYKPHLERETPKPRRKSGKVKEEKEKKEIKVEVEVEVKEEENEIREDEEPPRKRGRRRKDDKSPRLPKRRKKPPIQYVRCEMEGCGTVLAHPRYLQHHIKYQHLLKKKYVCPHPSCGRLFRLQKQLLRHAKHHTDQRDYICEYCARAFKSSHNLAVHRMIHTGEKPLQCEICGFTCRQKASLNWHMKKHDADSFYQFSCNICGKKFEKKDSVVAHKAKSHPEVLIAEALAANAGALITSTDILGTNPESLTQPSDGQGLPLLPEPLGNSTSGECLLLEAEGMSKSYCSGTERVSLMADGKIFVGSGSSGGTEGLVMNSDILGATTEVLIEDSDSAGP
Chain of ZNF609 (O15014 whole entry, looked up): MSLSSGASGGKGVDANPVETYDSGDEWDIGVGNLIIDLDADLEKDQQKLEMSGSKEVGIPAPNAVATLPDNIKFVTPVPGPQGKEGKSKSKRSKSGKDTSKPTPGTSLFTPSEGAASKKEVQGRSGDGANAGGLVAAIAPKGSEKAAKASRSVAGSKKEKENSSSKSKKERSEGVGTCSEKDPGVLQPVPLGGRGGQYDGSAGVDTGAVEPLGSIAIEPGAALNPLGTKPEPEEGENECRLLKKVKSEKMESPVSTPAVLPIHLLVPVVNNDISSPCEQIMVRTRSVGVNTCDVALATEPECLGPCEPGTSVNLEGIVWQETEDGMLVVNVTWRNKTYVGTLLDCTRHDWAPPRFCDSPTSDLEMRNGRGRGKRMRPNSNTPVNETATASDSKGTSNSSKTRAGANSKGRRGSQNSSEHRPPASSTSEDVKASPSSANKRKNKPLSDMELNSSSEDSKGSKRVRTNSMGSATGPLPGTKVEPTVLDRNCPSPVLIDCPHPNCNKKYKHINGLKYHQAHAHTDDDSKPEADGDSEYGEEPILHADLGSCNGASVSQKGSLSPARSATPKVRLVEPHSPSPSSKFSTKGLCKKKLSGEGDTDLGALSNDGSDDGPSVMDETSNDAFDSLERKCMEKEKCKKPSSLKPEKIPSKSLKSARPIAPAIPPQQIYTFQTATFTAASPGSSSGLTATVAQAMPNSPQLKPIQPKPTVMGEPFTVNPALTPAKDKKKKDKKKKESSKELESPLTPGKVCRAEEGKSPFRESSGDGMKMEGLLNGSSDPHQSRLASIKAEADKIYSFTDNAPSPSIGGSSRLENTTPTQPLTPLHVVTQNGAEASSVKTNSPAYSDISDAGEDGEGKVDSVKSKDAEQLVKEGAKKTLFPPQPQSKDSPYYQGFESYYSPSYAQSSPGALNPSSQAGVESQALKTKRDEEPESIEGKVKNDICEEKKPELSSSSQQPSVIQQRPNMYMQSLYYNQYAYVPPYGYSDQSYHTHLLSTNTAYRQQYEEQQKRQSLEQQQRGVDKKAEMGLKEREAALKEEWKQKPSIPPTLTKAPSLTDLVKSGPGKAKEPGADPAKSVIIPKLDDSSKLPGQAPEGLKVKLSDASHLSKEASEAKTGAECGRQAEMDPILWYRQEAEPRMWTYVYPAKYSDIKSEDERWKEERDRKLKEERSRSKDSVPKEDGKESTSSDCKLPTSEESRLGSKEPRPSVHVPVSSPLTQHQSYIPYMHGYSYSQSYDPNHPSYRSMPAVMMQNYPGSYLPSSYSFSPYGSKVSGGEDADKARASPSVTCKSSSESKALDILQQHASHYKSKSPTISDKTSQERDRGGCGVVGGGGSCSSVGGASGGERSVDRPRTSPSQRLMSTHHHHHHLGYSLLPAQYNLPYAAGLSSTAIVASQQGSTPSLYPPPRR
Chain of ZNF622 (Q969S3 whole entry, looked up): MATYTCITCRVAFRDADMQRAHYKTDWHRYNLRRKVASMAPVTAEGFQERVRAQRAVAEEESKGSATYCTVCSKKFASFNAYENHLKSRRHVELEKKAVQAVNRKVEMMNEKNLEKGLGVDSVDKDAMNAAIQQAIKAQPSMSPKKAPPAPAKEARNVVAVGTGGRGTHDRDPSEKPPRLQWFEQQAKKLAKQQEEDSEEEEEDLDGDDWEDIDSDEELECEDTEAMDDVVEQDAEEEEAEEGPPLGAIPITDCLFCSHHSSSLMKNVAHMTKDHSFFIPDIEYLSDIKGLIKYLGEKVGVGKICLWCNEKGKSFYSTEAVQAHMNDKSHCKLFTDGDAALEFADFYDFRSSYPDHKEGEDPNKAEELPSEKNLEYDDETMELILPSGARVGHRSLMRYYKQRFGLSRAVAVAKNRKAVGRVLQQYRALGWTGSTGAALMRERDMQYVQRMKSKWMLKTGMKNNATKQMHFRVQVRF
Chain of ZNF512 (Q96ME7 whole entry, looked up): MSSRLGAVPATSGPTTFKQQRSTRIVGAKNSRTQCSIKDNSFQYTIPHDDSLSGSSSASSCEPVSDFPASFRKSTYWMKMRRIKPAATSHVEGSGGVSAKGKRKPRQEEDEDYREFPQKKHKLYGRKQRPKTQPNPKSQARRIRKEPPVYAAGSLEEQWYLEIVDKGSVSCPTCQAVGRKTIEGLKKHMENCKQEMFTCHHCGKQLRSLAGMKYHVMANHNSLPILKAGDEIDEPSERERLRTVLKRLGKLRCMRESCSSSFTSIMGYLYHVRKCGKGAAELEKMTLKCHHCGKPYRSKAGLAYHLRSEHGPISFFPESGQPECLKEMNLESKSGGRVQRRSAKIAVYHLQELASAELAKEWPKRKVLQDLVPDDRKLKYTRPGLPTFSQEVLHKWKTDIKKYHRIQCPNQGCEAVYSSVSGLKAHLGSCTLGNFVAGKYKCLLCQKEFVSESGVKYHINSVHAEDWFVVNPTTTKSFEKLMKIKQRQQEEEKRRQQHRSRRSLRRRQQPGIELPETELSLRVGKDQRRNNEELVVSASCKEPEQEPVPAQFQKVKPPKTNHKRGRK
Chain of ZNF277 (Q9NRM2 whole entry, looked up): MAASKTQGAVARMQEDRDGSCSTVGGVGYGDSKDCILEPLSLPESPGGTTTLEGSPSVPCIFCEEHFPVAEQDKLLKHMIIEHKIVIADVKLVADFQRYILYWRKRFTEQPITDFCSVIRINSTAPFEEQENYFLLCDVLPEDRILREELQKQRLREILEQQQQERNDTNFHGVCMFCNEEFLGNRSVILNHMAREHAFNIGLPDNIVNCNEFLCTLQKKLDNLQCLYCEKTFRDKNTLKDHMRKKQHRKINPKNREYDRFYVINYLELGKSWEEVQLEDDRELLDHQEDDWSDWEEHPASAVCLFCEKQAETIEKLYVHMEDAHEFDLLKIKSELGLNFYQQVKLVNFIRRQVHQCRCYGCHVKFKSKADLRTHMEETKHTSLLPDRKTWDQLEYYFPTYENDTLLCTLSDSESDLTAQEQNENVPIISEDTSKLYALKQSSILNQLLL
Chain of ZNF143 (P52747 whole entry, looked up): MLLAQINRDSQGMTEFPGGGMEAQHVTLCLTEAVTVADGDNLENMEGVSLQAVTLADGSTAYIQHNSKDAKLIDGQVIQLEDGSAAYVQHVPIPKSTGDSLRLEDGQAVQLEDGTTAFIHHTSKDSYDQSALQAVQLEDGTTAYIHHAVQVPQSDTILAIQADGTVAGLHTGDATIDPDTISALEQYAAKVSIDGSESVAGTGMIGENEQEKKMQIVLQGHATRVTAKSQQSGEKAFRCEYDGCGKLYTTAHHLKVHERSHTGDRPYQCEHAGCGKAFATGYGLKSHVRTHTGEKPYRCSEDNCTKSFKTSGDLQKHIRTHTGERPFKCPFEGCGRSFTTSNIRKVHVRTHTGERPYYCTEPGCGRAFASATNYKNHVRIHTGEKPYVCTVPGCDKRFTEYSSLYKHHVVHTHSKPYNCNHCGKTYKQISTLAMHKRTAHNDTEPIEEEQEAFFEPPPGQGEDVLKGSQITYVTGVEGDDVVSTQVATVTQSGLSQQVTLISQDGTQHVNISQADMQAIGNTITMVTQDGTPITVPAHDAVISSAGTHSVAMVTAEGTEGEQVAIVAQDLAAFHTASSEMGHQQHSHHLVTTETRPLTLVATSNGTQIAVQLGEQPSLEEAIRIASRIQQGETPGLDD
Chain of ZFPL1 (O95159 whole entry, looked up): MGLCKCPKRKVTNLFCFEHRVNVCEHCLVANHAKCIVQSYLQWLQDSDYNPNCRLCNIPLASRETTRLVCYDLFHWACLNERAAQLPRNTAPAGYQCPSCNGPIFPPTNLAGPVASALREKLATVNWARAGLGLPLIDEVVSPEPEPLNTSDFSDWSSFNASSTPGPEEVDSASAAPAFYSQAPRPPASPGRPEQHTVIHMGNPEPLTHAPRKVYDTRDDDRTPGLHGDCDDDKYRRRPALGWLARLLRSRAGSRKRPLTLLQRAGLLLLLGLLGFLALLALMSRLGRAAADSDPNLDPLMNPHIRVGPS
Chain of ZFAND6 (Q6FIF0 whole entry, looked up): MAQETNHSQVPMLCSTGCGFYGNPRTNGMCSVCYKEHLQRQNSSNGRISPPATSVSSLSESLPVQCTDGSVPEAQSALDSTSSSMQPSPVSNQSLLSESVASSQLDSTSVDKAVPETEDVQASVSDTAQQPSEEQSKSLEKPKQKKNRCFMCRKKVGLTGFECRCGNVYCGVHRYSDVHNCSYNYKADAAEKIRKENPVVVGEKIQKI
Chain of ZNF511 isoform 1 (Q8NB15 whole entry, looked up, canonical isoform): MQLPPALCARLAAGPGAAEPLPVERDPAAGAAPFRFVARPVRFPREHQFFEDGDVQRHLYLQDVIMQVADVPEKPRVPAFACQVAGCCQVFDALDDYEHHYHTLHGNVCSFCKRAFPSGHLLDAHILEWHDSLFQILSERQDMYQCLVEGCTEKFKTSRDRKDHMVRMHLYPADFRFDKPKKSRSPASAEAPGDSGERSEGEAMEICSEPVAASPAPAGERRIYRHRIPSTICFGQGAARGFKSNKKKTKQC

CC1=C(C(=O)Nc2cc3cn[nH]c3cc2F)C(c2ccc(C(F)(F)F)cc2)CC(=O)N1 (stereo not drawn)
inactive: ZEB2 -0.076 | ZER1 -0.112 | ZFAND5 0.058 | ZFAND6 -0.013 | ZFP91 0.058 | ZFPL1 0.041 | ZMAT2 0.026 | ZMYM1 0.088 | ZMYM3 0.062 | ZNF143 0.033 | ZNF217 -0.033 | ZNF239 0.283 | ZNF277 -0.009 | ZNF511 isoform 1 -0.006 | ZNF512 -0.261 | ZNF579 -0.003 | ZNF609 -0.117 | ZNF622 -0.083 | ZRANB2 0.025

Cc1ccc(Sc2cncc3sc(C(N)=O)cc23)cc1
inactive: ZEB2 -0.012 | ZER1 -0.085 | ZFAND5 -0.047 | ZFAND6 -0.01 | ZFP91 -0.025 | ZFPL1 0.008 | ZMAT2 0.113 | ZMYM1 0.061 | ZMYM3 -0.07 | ZNF143 -0.042 | ZNF217 -0.107 | ZNF239 0.019 | ZNF277 -0.032 | ZNF511 isoform 1 0.018 | ZNF579 -0.07 | ZNF580 0.16 | ZNF609 -0.045 | ZNF622 -0.022 | ZRANB2 -0.04

Cc1cn(-c2cc(NC(=O)c3ccc(C)c(Nc4nccc(-c5cccnc5)n4)c3)cc(C(F)(F)F)c2)cn1 [nilotinib]
inactive: ZEB2 0.025 | ZER1 0.098 | ZFAND5 0.098 | ZFAND6 0.014 | ZFP91 0.023 | ZFPL1 -0.047 | ZMAT2 0.012 | ZMYM1 -0.009 | ZMYM3 0.041 | ZNF143 -0.105 | ZNF217 -0.082 | ZNF239 -0.022 | ZNF277 -0.207 | ZNF511 isoform 1 -0.17 | ZNF512 -0.031 | ZNF579 0.105 | ZNF609 0.03 | ZNF622 0.046 | ZRANB2 0.052

CC(C)(O)CC(=O)NCCn1ccc2ncnc(Nc3ccc(Oc4cccc(C(F)(F)F)c4)c(Cl)c3)c21
inactive: ZEB2 0.034 | ZER1 -0.104 | ZFAND5 -0.019 | ZFAND6 0.015 | ZFP91 0.065 | ZFPL1 0.04 | ZMAT2 -0.016 | ZMYM1 -0.01 | ZMYM3 0.084 | ZNF143 0.028 | ZNF217 -0.122 | ZNF239 0.086 | ZNF277 -0.002 | ZNF511 isoform 1 0.1 | ZNF512 -0.018 | ZNF579 -0.018 | ZNF609 0.101 | ZNF622 -0.078 | ZRANB2 -0.012

CC[C@H](C)n1cc(C)c2c(C(=O)NCc3c(C)cc(C)[nH]c3=O)cc(-c3ccc(N4CCNCC4)nc3)cc21
inactive: ZEB2 0.173 | ZER1 0.064 | ZFAND5 -0.045 | ZFAND6 -0.05 | ZFP91 0.04 | ZFPL1 -0.013 | ZMAT2 -0.073 | ZMYM1 -0.016 | ZMYM3 0.055 | ZNF143 0.068 | ZNF217 0.045 | ZNF239 -0.096 | ZNF277 0.02 | ZNF511 isoform 1 -0.058 | ZNF512 -0.002 | ZNF579 0.167 | ZNF609 0.076 | ZNF622 -0.012 | ZRANB2 0

CN(C)CC(=O)Nc1ccc2[nH]c(=O)c3ccccc3c2c1
inactive: ZEB2 -0.124 | ZER1 -0.099 | ZFAND5 -0.119 | ZFAND6 -0.052 | ZFP91 -0.074 | ZFPL1 0 | ZMAT2 -0.018 | ZMYM1 -0.046 | ZMYM3 -0.067 | ZNF143 -0.025 | ZNF217 0.06 | ZNF239 -0.1 | ZNF277 -0.003 | ZNF511 isoform 1 0.068 | ZNF579 -0.026 | ZNF580 0.046 | ZNF609 0.047 | ZNF622 -0.024 | ZRANB2 -0.048

COc1cc(Nc2ncc3c(n2)-c2ccc(Cl)cc2C(c2c(F)cccc2OC)=NC3)ccc1C(=O)O [alisertib]
inactive: ZEB2 0.103 | ZER1 -0.006 | ZFAND5 -0.057 | ZFAND6 -0.079 | ZFP91 -0.013 | ZFPL1 0.014 | ZMAT2 -0.045 | ZMYM1 -0.021 | ZMYM3 0.057 | ZNF143 -0.05 | ZNF217 -0.092 | ZNF239 -0.004 | ZNF277 0.028 | ZNF511 isoform 1 1.14 | ZNF512 -0.286 | ZNF579 -0.082 | ZNF609 -0.021 | ZNF622 -0.028 | ZRANB2 -0.058
